Screen size: about 3,200 compounds; about 300 (9.4%) showed activity. The sample holds actives, similar compounds and a random draw of the others, so the mix is not that of the screen.
System: A673/TR/shEF
Experiment: cell viability (LOESS-normalised, relative to median of negative controls) (log2 ratio); higher = more viable cells (less compound effect), active = hit call of the paper (over 3 MAD below the median)
Details: treatment time: 72 h
Summary of the method: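 Viability of A673/TR/shEF Ewing sarcoma cells was determined by CellTiter-Glo luminescence. The cells, at 1,500 per well in 384-well plates, were grown with or without doxycycline from 24 h before compound addition to switch on EWS-FLI1 shRNA knockdown, then exposed for three days to library compounds at two or more concentrations or to DMSO controls. Signals were LOESS-corrected plate by plate, normalised to the negative-control median and log2-transformed.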

[1] = 0.25 µM, library screen: screen1, EWS-FLI1 expression: high (no doxycycline)
[2] = 0.25 µM, library screen: screen1, EWS-FLI1 expression: low (doxycycline-induced shRNA knockdown)
[3] = 2.5 µM, library screen: screen1, EWS-FLI1 expression: high (no doxycycline)
[4] = 2.5 µM, library screen: screen1, EWS-FLI1 expression: low (doxycycline-induced shRNA knockdown)
[5] = 0.103 µM, library screen: screen3, EWS-FLI1 expression: high (no doxycycline)
[6] = 0.103 µM, library screen: screen3, EWS-FLI1 expression: low (doxycycline-induced shRNA knockdown)
[7] = 0.308 µM, library screen: screen3, EWS-FLI1 expression: high (no doxycycline)
[8] = 0.308 µM, library screen: screen3, EWS-FLI1 expression: low (doxycycline-induced shRNA knockdown)
[9] = 0.926 µM, library screen: screen3, EWS-FLI1 expression: high (no doxycycline)
[10] = 0.926 µM, library screen: screen3, EWS-FLI1 expression: low (doxycycline-induced shRNA knockdown)
[11] = 2.8 µM, library screen: screen3, EWS-FLI1 expression: high (no doxycycline)
[12] = 2.8 µM, library screen: screen3, EWS-FLI1 expression: low (doxycycline-induced shRNA knockdown)
[13] = 8.3 µM, library screen: screen3, EWS-FLI1 expression: high (no doxycycline)
[14] = 8.3 µM, library screen: screen3, EWS-FLI1 expression: low (doxycycline-induced shRNA knockdown)
[15] = 25 µM, library screen: screen3, EWS-FLI1 expression: high (no doxycycline)
[16] = 25 µM, library screen: screen3, EWS-FLI1 expression: low (doxycycline-induced shRNA knockdown)

Measured: cell viability (log2)

COc1ccc(-c2cc(=O)c3c(OC)cc(OC)cc3o2)cc1
inactive: [1] 0.0279 | [2] 0.0681 | [3] 0.0807 | [4] 0.22

CC(=O)Oc1cc(C)c2c(c1C(OC(C)=O)OC(C)=O)Oc1c(c(C)c(OC(C)=O)c3c1C(OC(C)=O)OC3=O)OC2=O (stereo not drawn)
inactive: [1] 0.0407 | [2] 0.0968 | [3] 0.0425 | [4] 0.133

CC1(C)CC[C@]2(C)CC[C@]3(C)C(=CC[C@@H]4[C@@]5(C)CC[C@H](O)C(C)(C)[C@@H]5CC[C@]43C)[C@@H]2C1
inactive: [1] 0.0903 | [2] 0.0065 | [3] 0.1 | [4] 0.118

COC1=C[C@@H](C)[C@@H]2C[C@H]3OC(=O)C[C@H]4C(C)=C(OC)C(=O)[C@H]([C@@]2(C)C1=O)[C@@]34C
inactive: [1] 0.0742 | [2] 0.006 | [3] 0.146 | [4] 0.0264

Cc1ccc(C(=O)Nc2ccc(CN3CCN(C)CC3)c(C(F)(F)F)c2)cc1C#Cc1cnc2cccnn12
0.218: [10]
inactive: [5] -0.0141 | [6] 0.111 | [7] -0.0138 | [8] 0.169 | [12] 0.093
active: [9] -0.202 | [11] -0.252 | [13] -0.655 | [14] -0.442 | [15] -1.59 | [16] -1.35

CC(C)c1c(O)ccc2c1CCC1[C@@](C)(C(=O)O)CCC[C@]21C (stereo partly drawn)
inactive: [1] 0.0397 | [2] 0.152 | [3] 0.0988 | [4] 0.234

C=C(C)/C=C1/C=CC(=O)C(C)=C1
inactive: [1] 0.0888 | [2] 0.0664 | [3] 0.0231 | [4] 0.158

CCCOc1ccc2nc(NC(=O)OC)[nH]c2c1
active: [3] -0.659
inactive: [1] 0.0532 | [2] 0.106 | [4] -0.0137

CCCCOc1ccc(CC(=O)NO)cc1
inactive: [1] 0.0397 | [2] 0.0519 | [3] 0.124 | [4] 0.116

CCCSc1ccc2nc(NC(=O)OC)[nH]c2c1
active: [1] -0.206 | [3] -1.99 | [4] -1.04 | [11] -0.524 | [13] -1.81 | [14] -0.886 | 25 µM, library screen: screen2, EWS-FLI1 expression: high (no doxycycline) -1.74 | 25 µM, library screen: screen2, EWS-FLI1 expression: low (doxycycline-induced shRNA knockdown) -0.157 | [15] -2.99 | [16] -1.16
inactive: 0.025 µM, library screen: screen2, EWS-FLI1 expression: high (no doxycycline) 0.0864 | 0.025 µM, library screen: screen2, EWS-FLI1 expression: low (doxycycline-induced shRNA knockdown) 0.0115 | [5] 0.197 | [6] -0.0327 | [2] -0.0499 | 0.25 µM, library screen: screen2, EWS-FLI1 expression: high (no doxycycline) 0.0348 | 0.25 µM, library screen: screen2, EWS-FLI1 expression: low (doxycycline-induced shRNA knockdown) 0.051 | [7] 0.0506 | [8] 0.123 | [9] 0.0609 | [10] 0.0788 | 2.5 µM, library screen: screen2, EWS-FLI1 expression: high (no doxycycline) 0.158 | 2.5 µM, library screen: screen2, EWS-FLI1 expression: low (doxycycline-induced shRNA knockdown) 0.0631 | [12] 0.00738

Source: the supplement of paper PMC6089552
